Measured values published in the supplement of paper PMC7411054.
Structures can show the parent of a compound that is named as a salt.

How the values were obtained:
Conditions in all cases: treatment time: 24 h
A549-ACTB-RAB5A = experiment: phenotypically active (imaging signature differs from DMSO and reproducible) at any of 0.3-9 uM (binary (1 = active, 0 = inactive)); higher = active
How it was run: (§1)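 After 24 h at 0.3, 1, 3 or 9 µM, with four wells per treatment, fifteen gene-edited A549, HepG2 and WPMY1 reporter lines carrying BFP, GFP and RFP/FusionRed were imaged live. Each well's live-cell features were expressed relative to solvent control wells. Deviation required ≥3 of 4 wells past the 95th percentile of control Euclidean distances, and reproducibility a median replicate Pearson correlation over the 95th percentile of non-replicates. Phenotypic activity rested on both.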

A549-CANX-COX4 = experiment: as above
How it was run: as §1

A549-GM130-SQSTM1 = experiment: as above
How it was run: as §1

A549-TP53BP1-CLTA = experiment: as above
How it was run: as §1

A549-TUBA1B-RELA = experiment: as above
How it was run: as §1

HepG2-ACTB-RAB5A = experiment: as above
How it was run: as §1

HepG2-CANX-COX4 [1] = experiment: as above
How it was run: as §1

HepG2-GM130-SQSTM1 [2] = experiment: as above
How it was run: as §1

HepG2-TP53BP1-CLTA = experiment: as above
How it was run: as §1

HepG2-TUBA1B-RELA [3] = experiment: as above
How it was run: as §1

WPMY1-ACTB-RAB5A = experiment: as above
How it was run: as §1

WPMY1-CANX-COX4 = experiment: as above
How it was run: as §1

WPMY1-GM130-SQSTM1 [4] = experiment: as above
How it was run: as §1

WPMY1-TP53BP1-CLTA [5] = experiment: as above
How it was run: as §1

WPMY1-TUBA1B-RELA = experiment: as above
How it was run: as §1

WPMY1-TP53BP1-CLTA [6] = experiment: lowest phenotypically active concentration; higher = less potent
How it was run: as §1

HepG2-CANX-COX4 [7] = experiment: as above
How it was run: as §1

HepG2-GM130-SQSTM1 [8] = experiment: as above
How it was run: as §1

HepG2-TUBA1B-RELA [9] = experiment: as above
How it was run: as §1

WPMY1-GM130-SQSTM1 [10] = experiment: as above
How it was run: as §1

SMILES | phenotypically active (A549-ACTB-RAB5A) | phenotypically active (A549-CANX-COX4) | phenotypically active (A549-GM130-SQSTM1) | phenotypically active (A549-TP53BP1-CLTA) | phenotypically active (A549-TUBA1B-RELA) | phenotypically active (HepG2-ACTB-RAB5A) | phenotypically active (HepG2-CANX-COX4 [1]) | phenotypically active (HepG2-GM130-SQSTM1 [2]) | phenotypically active (HepG2-TP53BP1-CLTA) | phenotypically active (HepG2-TUBA1B-RELA [3]) | phenotypically active (WPMY1-ACTB-RAB5A) | phenotypically active (WPMY1-CANX-COX4) | phenotypically active (WPMY1-GM130-SQSTM1 [4]) | phenotypically active (WPMY1-TP53BP1-CLTA [5]) | phenotypically active (WPMY1-TUBA1B-RELA) | lowest phenotypically active concentration (WPMY1-TP53BP1-CLTA [6]) [µM] | lowest phenotypically active concentration (HepG2-CANX-COX4 [7]) [µM] | lowest phenotypically active concentration (HepG2-GM130-SQSTM1 [8]) [µM] | lowest phenotypically active concentration (HepG2-TUBA1B-RELA [9]) [µM] | lowest phenotypically active concentration (WPMY1-GM130-SQSTM1 [10]) [µM]
Cc1c(C(=O)Nc2cccc(C(F)(F)F)c2)cc(-c2ccccc2)n1CCCN1CCOCC1 | 1 (active) | 0 (inactive) | 1 (active) | 0 (inactive) | 0 (inactive) | 0 (inactive) | 0 (inactive) | 0 (inactive) | 0 (inactive) | 0 (inactive) | 0 (inactive) | 0 (inactive) | 0 (inactive) | 0 (inactive) | 0 (inactive) |  |  |  |  | 
COc1ccc2c(c[n+](C)c3c4cc5c(cc4ccc23)OCO5)c1OC [Chelerythrine chloride] | 1 (active) | 0 (inactive) | 0 (inactive) | 1 (active) | 0 (inactive) | 0 (inactive) | 0 (inactive) | 0 (inactive) | 1 (active) | 0 (inactive) | 0 (inactive) | 0 (inactive) | 0 (inactive) | 1 (active) | 0 (inactive) | 9 |  |  |  | 
CC[C@H]1CN2CC[C@H]1C[C@@H]2[C@@H](O)c1ccnc2ccc(OC)cc12 [Hydroquinidine HCl] | 1 (active) | 0 (inactive) | 0 (inactive) | 0 (inactive) | 1 (active) | 0 (inactive) | 1 (active) | 1 (active) | 0 (inactive) | 0 (inactive) | 1 (active) | 1 (active) | 0 (inactive) | 0 (inactive) | 1 (active) |  | 9 | 9 |  | 
COc1cc([C@@H]2c3cc4c(cc3[C@H](O)[C@H]3COC(=O)[C@H]23)OCO4)cc(OC)c1OC [Podophyllotoxin] | 1 (active) | 1 (active) | 1 (active) | 1 (active) | 1 (active) | 1 (active) | 1 (active) | 1 (active) | 1 (active) | 1 (active) | 1 (active) | 1 (active) | 1 (active) | 1 (active) | 1 (active) | ≤ 0.3 | ≤ 0.3 | ≤ 0.3 | ≤ 0.3 | ≤ 0.3
COc1cc2c(c(OC)c1OC)-c1ccc(O)c(=O)cc1[C@@H](N)CC2 [Trimethylcolchicinic acid] | 1 (active) | 1 (active) | 1 (active) | 1 (active) | 1 (active) | 0 (inactive) | 1 (active) | 0 (inactive) | 0 (inactive) | 1 (active) | 0 (inactive) | 0 (inactive) | 0 (inactive) | 0 (inactive) | 0 (inactive) |  | 9 |  | 9 | 
CC[C@@H]1C=CC=CC[C@H](C)[C@@H](O)[C@](C)(O)C(=O)[C@H](C)[C@@H](O)[C@H](C)C(=O)[C@H](C)[C@@H](O)[C@H](C)C=CC(=O)O[C@H]2[C@@H](C)[C@@H](CC1)O[C@@]1(CC[C@@H](C)[C@@H](C[C@H](C)O)O1)[C@@H]2C [Oligomycin A] | 1 (active) | 1 (active) | 1 (active) | 1 (active) | 1 (active) | 1 (active) | 1 (active) | 1 (active) | 1 (active) | 1 (active) | 0 (inactive) | 1 (active) | 0 (inactive) | 0 (inactive) | 0 (inactive) |  | ≤ 0.3 | ≤ 0.3 | ≤ 0.3 | 
O=C1NC(=O)c2c1c1c3ccccc3n3c1c1c2c2ccccc2n1C1CCC3O1 | 1 (active) | 0 (inactive) | 1 (active) | 0 (inactive) | 1 (active) | 0 (inactive) | 0 (inactive) | 0 (inactive) | 1 (active) | 0 (inactive) | 1 (active) | 1 (active) | 1 (active) | 1 (active) | 0 (inactive) | 9 |  |  |  | ≤ 0.3
CCN1CCN(C(=O)Cc2ccc(Nc3ncc(F)c(Nc4ccc(C(=O)Nc5ccccc5Cl)cc4)n3)cc2)CC1 | 1 (active) | 1 (active) | 1 (active) | 1 (active) | 1 (active) | 1 (active) | 1 (active) | 1 (active) | 1 (active) | 1 (active) | 1 (active) | 0 (inactive) | 0 (inactive) | 1 (active) | 1 (active) | 1 | 1 | 1 | ≤ 0.3 | 
O=C(NCCN1CCC2(CC1)C(=O)NCN2c1cccc(F)c1)c1ccc(F)c(F)c1 [ML 298 hydrochloride] | 1 (active) | 1 (active) | 1 (active) | 1 (active) | 1 (active) | 1 (active) | 0 (inactive) | 1 (active) | 1 (active) | 1 (active) | 1 (active) | 1 (active) | 1 (active) | 0 (inactive) | 1 (active) |  |  | 9 | 9 | 9
C/C=C(/C)C(=O)O[C@H]1C(C)=C2[C@H]([C@@H]1OC(=O)CCCCCCC)[C@@](C)(OC(C)=O)C[C@H](OC(=O)CCC)[C@@]1(O)[C@H]2OC(=O)[C@@]1(C)O [Thapsigargin] | 1 (active) | 1 (active) | 1 (active) | 1 (active) | 1 (active) | 1 (active) | 1 (active) | 1 (active) | 1 (active) | 1 (active) | 1 (active) | 1 (active) | 1 (active) | 1 (active) | 1 (active) | ≤ 0.3 | ≤ 0.3 | ≤ 0.3 | ≤ 0.3 | ≤ 0.3
COC(=O)[C@@]1(O)C[C@H]2O[C@]1(C)n1c3ccccc3c3c4c(c5c6ccccc6n2c5c31)C(=O)NC4 | 1 (active) | 1 (active) | 1 (active) | 1 (active) | 1 (active) | 1 (active) | 1 (active) | 1 (active) | 1 (active) | 1 (active) | 1 (active) | 1 (active) | 1 (active) | 1 (active) | 1 (active) | ≤ 0.3 | ≤ 0.3 | ≤ 0.3 | ≤ 0.3 | ≤ 0.3
COc1ccc2c(c1)/C(=C/c1c[nH]cn1)C(=O)N2 | 1 (active) | 1 (active) | 1 (active) | 1 (active) | 1 (active) | 1 (active) | 1 (active) | 1 (active) | 1 (active) | 1 (active) | 1 (active) | 1 (active) | 1 (active) | 1 (active) | 1 (active) | 1 | 1 | ≤ 0.3 | 1 | 1
COc1ccc(CCN2CCC(Nc3nc4ccccc4n3Cc3ccc(F)cc3)CC2)cc1 [astemizole] | 1 (active) | 1 (active) | 1 (active) | 1 (active) | 1 (active) | 1 (active) | 1 (active) | 1 (active) | 1 (active) | 1 (active) | 1 (active) | 1 (active) | 1 (active) | 1 (active) | 1 (active) | 9 | 3 | 3 | 1 | 3
CN1C[C@H](C(=O)N[C@]2(C)O[C@@]3(O)[C@@H]4CCCN4C(=O)[C@H](Cc4ccccc4)N3C2=O)C[C@@H]2c3cccc4[nH]cc(c34)C[C@H]21.CN1C[C@H](C(=O)N[C@]2(C)O[C@@]3(O)[C@@H]4CCCN4C(=O)[C@H](Cc4ccccc4)N3C2=O)C[C@@H]2c3cccc4[nH]cc(c34)C[C@H]21 [dihydroergotamine] | 1 (active) | 0 (inactive) | 1 (active) | 1 (active) | 1 (active) | 1 (active) | 0 (inactive) | 1 (active) | 1 (active) | 1 (active) | 0 (inactive) | 0 (inactive) | 1 (active) | 1 (active) | 0 (inactive) | 9 |  | 9 | 9 | 9
CC[C@@H](C(=O)[C@@H](C)[C@@H](O)[C@H](C)[C@@H]1O[C@@H]([C@@H](CC)C(=O)O)CC[C@@H]1C)[C@H]1O[C@]2(C=C[C@@H](O)[C@]3(CC[C@@](C)([C@H]4CC[C@](O)(CC)[C@H](C)O4)O3)O2)[C@H](C)C[C@@H]1C [Salinomycin Sodium] | 1 (active) | 1 (active) | 1 (active) | 1 (active) | 1 (active) | 1 (active) | 1 (active) | 1 (active) | 1 (active) | 1 (active) | 1 (active) | 1 (active) | 1 (active) | 1 (active) | 1 (active) | ≤ 0.3 | 1 | 1 | ≤ 0.3 | ≤ 0.3
COc1ccc(C[C@H]2NC[C@H](O)[C@H]2OC(C)=O)cc1 [Anisomycin] | 1 (active) | 1 (active) | 1 (active) | 1 (active) | 1 (active) | 1 (active) | 1 (active) | 1 (active) | 1 (active) | 1 (active) | 1 (active) | 1 (active) | 1 (active) | 1 (active) | 1 (active) | ≤ 0.3 | ≤ 0.3 | ≤ 0.3 | ≤ 0.3 | ≤ 0.3
O=c1[nH]c2ccccc2n1C1CCN(CCCC(c2ccc(F)cc2)c2ccc(F)cc2)CC1 [pimozide] | 1 (active) | 0 (inactive) | 1 (active) | 0 (inactive) | 1 (active) | 1 (active) | 0 (inactive) | 1 (active) | 0 (inactive) | 1 (active) | 0 (inactive) | 0 (inactive) | 0 (inactive) | 0 (inactive) | 0 (inactive) |  |  | 3 | 3 | 
CCn1cnc2c(Nc3cccc(Cl)c3)nc(N[C@H]3CCCC[C@H]3N)nc21 | 1 (active) | 1 (active) | 1 (active) | 1 (active) | 1 (active) | 1 (active) | 1 (active) | 1 (active) | 1 (active) | 1 (active) | 1 (active) | 1 (active) | 1 (active) | 1 (active) | 1 (active) | 1 | 1 | 1 | 1 | 1
CC[C@]12C=CCN3CC[C@]4(C(=C(C(=O)OC)C1)Nc1ccccc14)[C@@H]32 [Tabersonine dichlorhydrate] | 1 (active) | 1 (active) | 1 (active) | 0 (inactive) | 1 (active) | 1 (active) | 1 (active) | 1 (active) | 1 (active) | 1 (active) | 1 (active) | 1 (active) | 1 (active) | 1 (active) | 1 (active) | 9 | 9 | 9 | 9 | 9
COc1ccc(N(C(=O)Oc2c(C)cccc2C)c2ccnc(Nc3ccc(N4CCN(C)CC4)cc3)n2)c(OC)c1 | 1 (active) | 1 (active) | 1 (active) | 1 (active) | 1 (active) | 1 (active) | 1 (active) | 1 (active) | 1 (active) | 1 (active) | 1 (active) | 0 (inactive) | 0 (inactive) | 1 (active) | 0 (inactive) | 3 | 1 | 3 | ≤ 0.3 | 
